Data taken from the supplement of paper PMC8728848.
This excerpt belongs to a sample that is enriched for the strongest signals.

Experiments:
Assay in all cases: glycan array binding signal (z-score within array); higher = stronger binding
Conditions in all cases: glycan notation: IUPAC condensed, linker removed
[1] = target: Fuc(a1-2)Gal(b1-3)GlcNAc(b1-3)[Neu5Ac(a2-6)Gal(b1-4)GlcNAc(b1-6)]Gal(b1-4)Glc
Summary of the method: (§1)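 The binding signal is a Z-score computed within each array and averaged over linkers. Arrays of the same protein sequence at different concentrations or buffers were also averaged together. Data originate from 3228 arrays in the Consortium for Functional Glycomics database, kept only where the protein sequence was available.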

[2] = target: Fuc(a1-2)Gal(b1-4)GlcNAc(b1-3)Gal(b1-4)GlcNAc(b1-2)Man(a1-3)[Fuc(a1-2)Gal(b1-4)GlcNAc(b1-3)Gal(b1-4)GlcNAc(b1-2)Man(a1-6)]Man(b1-4)GlcNAc(b1-4)GlcNAc
Summary of the method: as §1

[3] = target: Fuc(a1-2)Gal(b1-4)GlcNAc(b1-3)GalNAc
Summary of the method: as §1

[4] = target: Fuc(a1-2)Gal6S(b1-3)GlcNAc
Summary of the method: as §1

[5] = target: Fuc(a1-2)[Gal(a1-3)]Gal(b1-4)GlcNAc
Summary of the method: as §1

[6] = target: Fuc(a1-2)[Gal(a1-3)]Gal(b1-4)GlcNAc(b1-2)Man(a1-3)[Fuc(a1-2)[Gal(a1-3)]Gal(b1-4)GlcNAc(b1-2)Man(a1-6)]Man(b1-4)GlcNAc(b1-4)GlcNAc
Summary of the method: as §1

[7] = target: Fuc(a1-2)[GalNAc(a1-3)]Gal(b1-4)GlcNAc
Summary of the method: as §1

[8] = target: Fuc(a1-2)[GalNAc(a1-3)]Gal(b1-4)GlcNAc(b1-2)Man(a1-3)[Fuc(a1-2)[GalNAc(a1-3)]Gal(b1-4)GlcNAc(b1-2)Man(a1-6)]Man(b1-4)GlcNAc(b1-4)GlcNAc
Summary of the method: as §1

[9] = target: Fuc(a1-2)[GalNAc(a1-3)]Gal(b1-4)[Fuc(a1-3)]GlcNAc
Summary of the method: as §1

[10] = target: Fuc(a1-2)[GalNAc(a1-3)]Gal(b1-4)[Fuc(a1-3)]GlcNAc(b1-3)GalNAc
Summary of the method: as §1

[11] = target: Fuc(a1-3)[Gal(b1-4)]GlcNAc(b1-2)Man(a1-3)[Fuc(a1-3)[Gal(b1-4)]GlcNAc(b1-2)Man(a1-6)]Man(b1-4)GlcNAc(b1-4)GlcNAc
Summary of the method: as §1

Gal(a1-3)Gal = target: Gal(a1-3)Gal
Summary of the method: as §1

Gal(a1-4)Gal(b1-4)Glc = target: Gal(a1-4)Gal(b1-4)Glc
Summary of the method: as §1

Gal(b1-3)GalNAc = target: Gal(b1-3)GalNAc
Summary of the method: as §1

[12] = target: Gal(b1-3)GalNAc(b1-4)Gal(b1-4)Glc
Summary of the method: as §1

[13] = target: Gal(b1-3)GlcNAc(b1-3)Gal(b1-4)GlcNAc
Summary of the method: as §1

[14] = target: Gal(b1-3)GlcNAc(b1-3)Gal(b1-4)GlcNAc(b1-6)[Gal(b1-3)GlcNAc(b1-3)]Gal(b1-4)Glc
Summary of the method: as §1

[15] = target: Gal(b1-4)GlcNAc(b1-3)Gal(b1-4)GlcNAc(b1-2)Man(a1-3)[Gal(b1-4)GlcNAc(b1-3)Gal(b1-4)GlcNAc(b1-2)Man(a1-6)]Man(b1-4)GlcNAc(b1-4)[Fuc(a1-6)]GlcNAc
Summary of the method: as §1

[16] = target: Gal(b1-4)GlcNAc(b1-3)Gal(b1-4)GlcNAc(b1-2)[Gal(b1-4)GlcNAc(b1-3)Gal(b1-4)GlcNAc(b1-6)]Man(a1-6)[Gal(b1-4)GlcNAc(b1-3)Gal(b1-4)GlcNAc(b1-2)Man(a1-3)]Man(b1-4)GlcNAc(b1-4)GlcNAc
Summary of the method: as §1

[17] = target: Gal(b1-4)GlcNAc(b1-3)Gal(b1-4)GlcNAc(b1-3)Gal(b1-4)GlcNAc(b1-2)Man(a1-3)[Gal(b1-4)GlcNAc(b1-3)Gal(b1-4)GlcNAc(b1-3)Gal(b1-4)GlcNAc(b1-2)Man(a1-6)]Man(b1-4)GlcNAc(b1-4)[Fuc(a1-6)]GlcNAc
Summary of the method: as §1

[18] = target: Gal(b1-4)GlcNAc(b1-3)Gal(b1-4)GlcNAc(b1-3)Gal(b1-4)GlcNAc(b1-2)[Gal(b1-4)GlcNAc(b1-3)Gal(b1-4)GlcNAc(b1-3)Gal(b1-4)GlcNAc(b1-6)]Man(a1-6)[Gal(b1-4)GlcNAc(b1-3)Gal(b1-4)GlcNAc(b1-3)Gal(b1-4)GlcNAc(b1-2)Man(a1-3)]Man(b1-4)GlcNAc(b1-4)[Fuc(a1-6)]GlcNAc
Summary of the method: as §1

[19] = target: Gal(b1-4)GlcNAc(b1-3)Gal(b1-4)GlcNAc(b1-3)Gal(b1-4)GlcNAc(b1-3)Gal(b1-4)GlcNAc(b1-2)Man(a1-3)[Gal(b1-4)GlcNAc(b1-3)Gal(b1-4)GlcNAc(b1-3)Gal(b1-4)GlcNAc(b1-3)Gal(b1-4)GlcNAc(b1-2)Man(a1-6)]Man(b1-4)GlcNAc(b1-4)GlcNAc
Summary of the method: as §1

[20] = target: Gal(b1-4)GlcNAc(b1-3)Gal(b1-4)GlcNAc(b1-3)Gal(b1-4)GlcNAc(b1-3)Gal(b1-4)GlcNAc(b1-2)Man(a1-3)[Gal(b1-4)GlcNAc(b1-3)Gal(b1-4)GlcNAc(b1-3)Gal(b1-4)GlcNAc(b1-3)Gal(b1-4)GlcNAc(b1-2)Man(a1-6)]Man(b1-4)GlcNAc(b1-4)[Fuc(a1-6)]GlcNAc
Summary of the method: as §1

[21] = target: Gal(b1-4)GlcNAc(b1-3)Gal(b1-4)GlcNAc(b1-3)Gal(b1-4)GlcNAc(b1-3)Gal(b1-4)GlcNAc(b1-2)[Gal(b1-4)GlcNAc(b1-3)Gal(b1-4)GlcNAc(b1-3)Gal(b1-4)GlcNAc(b1-3)Gal(b1-4)GlcNAc(b1-6)]Man(a1-6)[Gal(b1-4)GlcNAc(b1-3)Gal(b1-4)GlcNAc(b1-3)Gal(b1-4)GlcNAc(b1-3)Gal(b1-4)GlcNAc(b1-2)Man(a1-3)]Man(b1-4)GlcNAc(b1-4)[Fuc(a1-6)]GlcNAc
Summary of the method: as §1

[22] = target: Gal(b1-4)GlcNAc(b1-3)Gal(b1-4)GlcNAc(b1-3)Gal(b1-4)GlcNAc(b1-3)Gal(b1-4)GlcNAc(b1-3)Gal(b1-4)GlcNAc(b1-2)Man(a1-3)[Gal(b1-4)GlcNAc(b1-3)Gal(b1-4)GlcNAc(b1-3)Gal(b1-4)GlcNAc(b1-3)Gal(b1-4)GlcNAc(b1-3)Gal(b1-4)GlcNAc(b1-2)Man(a1-6)]Man(b1-4)GlcNAc(b1-4)GlcNAc
Summary of the method: as §1

[23] = target: Gal(b1-4)GlcNAc(b1-3)Gal(b1-4)GlcNAc(b1-3)Gal(b1-4)GlcNAc(b1-3)Gal(b1-4)GlcNAc(b1-3)Gal(b1-4)GlcNAc(b1-2)[Gal(b1-4)GlcNAc(b1-3)Gal(b1-4)GlcNAc(b1-3)Gal(b1-4)GlcNAc(b1-3)Gal(b1-4)GlcNAc(b1-3)Gal(b1-4)GlcNAc(b1-6)]Man(a1-6)[Gal(b1-4)GlcNAc(b1-3)Gal(b1-4)GlcNAc(b1-3)Gal(b1-4)GlcNAc(b1-3)Gal(b1-4)GlcNAc(b1-3)Gal(b1-4)GlcNAc(b1-2)Man(a1-3)]Man(b1-4)GlcNAc(b1-4)[Fuc(a1-6)]GlcNAc
Summary of the method: as §1

[24] = target: Gal(b1-4)GlcNAc(b1-3)Gal(b1-4)GlcNAc(b1-6)[Gal(b1-3)]GalNAc
Summary of the method: as §1

[25] = target: Gal(b1-4)GlcNAc(b1-6)[Gal(b1-4)GlcNAc(b1-3)]GalNAc
Summary of the method: as §1

GalNAc(a1-3)Gal = target: GalNAc(a1-3)Gal
Summary of the method: as §1

[26] = target: GlcNAc(a1-6)Gal(b1-4)GlcNAc
Summary of the method: as §1

[27] = target: GlcNAc(b1-3)Gal(b1-4)GlcNAc(b1-2)Man(a1-3)[GlcNAc(b1-3)Gal(b1-4)GlcNAc(b1-2)Man(a1-6)]Man(b1-4)GlcNAc(b1-4)GlcNAc
Summary of the method: as §1

[28] = target: GlcNAc(b1-3)Gal(b1-4)GlcNAc(b1-3)Gal(b1-4)GlcNAc(b1-2)Man(a1-3)[GlcNAc(b1-3)Gal(b1-4)GlcNAc(b1-3)Gal(b1-4)GlcNAc(b1-2)Man(a1-6)]Man(b1-4)GlcNAc(b1-4)[Fuc(a1-6)]GlcNAc
Summary of the method: as §1

[29] = target: Man(a1-2)Man(a1-2)Man(a1-6)[Man(a1-3)]Man
Summary of the method: as §1

Man(a1-2)Man(a1-3)Man = target: Man(a1-2)Man(a1-3)Man
Summary of the method: as §1

[30] = target: Neu5Ac(a2-3)Gal(b1-3)GlcNAc6S
Summary of the method: as §1

[31] = target: Neu5Ac(a2-3)Gal(b1-4)GlcNAc(b1-2)Man(a1-3)[GlcNAc(b1-4)][Neu5Ac(a2-3)Gal(b1-4)GlcNAc(b1-2)Man(a1-6)]Man(b1-4)GlcNAc(b1-4)GlcNAc
Summary of the method: as §1

[32] = target: Neu5Ac(a2-3)Gal(b1-4)[Fuc(a1-3)]GlcNAc(b1-3)Gal(b1-4)GlcNAc
Summary of the method: as §1

[33] = target: Neu5Ac(a2-3)Gal(b1-4)[Fuc(a1-3)]GlcNAc(b1-3)Gal(b1-4)[Fuc(a1-3)]GlcNAc(b1-3)Gal(b1-4)[Fuc(a1-3)]GlcNAc
Summary of the method: as §1

[34] = target: Neu5Ac(a2-6)Gal(b1-4)GlcNAc(b1-2)Man(a1-6)Man(b1-4)GlcNAc(b1-4)GlcNAc
Summary of the method: as §1

[35] = target: Neu5Ac(a2-6)Gal(b1-4)GlcNAc(b1-3)Gal(b1-4)GlcNAc(b1-2)Man(a1-3)[Neu5Ac(a2-6)Gal(b1-4)GlcNAc(b1-3)Gal(b1-4)GlcNAc(b1-2)Man(a1-6)]GalNAc
Summary of the method: as §1

[36] = target: Neu5Ac(a2-6)Gal(b1-4)GlcNAc(b1-3)Gal(b1-4)GlcNAc(b1-3)Gal(b1-4)GlcNAc
Summary of the method: as §1

[37] = target: Neu5Ac(b2-6)Gal(b1-4)GlcNAc
Summary of the method: as §1

[38] = target: Neu5Gc(a2-3)Gal(b1-4)[Fuc(a1-3)]GlcNAc
Summary of the method: as §1

B1: DrGal9 (Danio rerio) (protein)
chain: MAFYQQPPYYNPRIPFSGPIQGGLQDGKSIIISGRVLPGANRFHVNLQCGSHSEANVALHFNPRYEDTDYVVNNSYLNRTWGSEERKYESPFAQGQTFTLQILVAQDKYKISTNGRHFMDYKHRIPFTQVDTVAVEGMVEVNSVAFQNPAGFIPPQAGYAPQYAVPPGCGFPAFPSAPNYTIPHKTVMNGGLHPGKNIVINGVVNPNAKSIIFNLCYRSGIAFHYNPRFDENVVVRNTNQMEKWGAEERFGGLPFHKGQPFQVTISCNPQHYNVFVNGKQEHTYKHRYTKLNDIDILEICGDLQLTSVQA
[1]
  glycan array binding signal (z-score): -0.123
[2]
  glycan array binding signal (z-score): 3.83
[3]
  glycan array binding signal (z-score): -0.32
[4]
  glycan array binding signal (z-score): -0.391
[5]
  glycan array binding signal (z-score): 0.599
[6]
  glycan array binding signal (z-score): 3.36
[7]
  glycan array binding signal (z-score): -0.391
[8]
  glycan array binding signal (z-score): -0.329
[9]
  glycan array binding signal (z-score): -0.36
[10]
  glycan array binding signal (z-score): -0.336
[11]
  glycan array binding signal (z-score): -0.409
Gal(a1-3)Gal
  glycan array binding signal (z-score): -0.376
Gal(a1-4)Gal(b1-4)Glc
  glycan array binding signal (z-score): -0.356
Gal(b1-3)GalNAc
  glycan array binding signal (z-score): -0.351
[12]
  glycan array binding signal (z-score): -0.117
[13]
  glycan array binding signal (z-score): -0.053
[14]
  glycan array binding signal (z-score): 1.3
[15]
  glycan array binding signal (z-score): 5.22
[16]
  glycan array binding signal (z-score): 0.373
[17]
  glycan array binding signal (z-score): 4.02
[18]
  glycan array binding signal (z-score): 4.33
[19]
  glycan array binding signal (z-score): 3.48
[20]
  glycan array binding signal (z-score): 3.44
[21]
  glycan array binding signal (z-score): 3.19
[22]
  glycan array binding signal (z-score): 3.05
[23]
  glycan array binding signal (z-score): 3.6
[24]
  glycan array binding signal (z-score): 0.054
[25]
  glycan array binding signal (z-score): -0.007
GalNAc(a1-3)Gal
  glycan array binding signal (z-score): -0.402
[26]
  glycan array binding signal (z-score): -0.386
[27]
  glycan array binding signal (z-score): 1.73
[28]
  glycan array binding signal (z-score): 3.13
[29]
  glycan array binding signal (z-score): -0.361
Man(a1-2)Man(a1-3)Man
  glycan array binding signal (z-score): -0.396
[30]
  glycan array binding signal (z-score): -0.144
[31]
  glycan array binding signal (z-score): 0.144
[32]
  glycan array binding signal (z-score): -0.356
[33]
  glycan array binding signal (z-score): -0.384
[34]
  glycan array binding signal (z-score): -0.399
[35]
  glycan array binding signal (z-score): 1.22
[36]
  glycan array binding signal (z-score): 0.598
[37]
  glycan array binding signal (z-score): -0.398
[38]
  glycan array binding signal (z-score): -0.351
